# MCF10A rerep: induces DNA re-replication in MCF 10a normal breast cells | 350,000 compounds, 2.9% hits | AID 624296 | MCF 10A DNA re-replication, Hoechst nuclear intensity, 48 h | Potency, µM (series often up to 46.1 µM), for the others: at the highest dose activity, positive = re-replication, most hits filed as activators; further: % of control where 0% means no effect; nearly all actives have a fitted effect of over 50% in size
# ELG1 DNA repair: ELG1-dependent DNA repair inhibition. HEK293T ELG1-luciferase reporter, luminescence, 16 h; DNA damage induced by 5-fluorouridine. Potency, µM (highest dose often 46.1 µM), without a hit: at the highest dose activity change, negative = inhibition, actives largely listed as inhibitors. 330,000 compounds, 2.3% hits. AID 504467; further: on the % scale 0 is the no-effect control and ±100 the full control effect; nearly all actives have a fitted effect of over 55% in size
#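 Cells (2,000 per well) received 5-fluorouridine plus test compound or DMSO and were incubated 16 hr at 37 °C, 5% CO2. Luciferase activity was read by luminescence 30 min after ONE-Glo addition; signal suppression marked inhibition of damage-induced ELG1 function.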
# KB-3-1 tox: KB-3-1 parental cell cytotoxicity; KB-3-1 viability, CellTiter-Glo ATP luminescence, 72 h; Potency, µM (highest dose often 46.1 µM), actives largely listed as cytotoxic; 400,000 compounds, 1.4% hits; AID 1347075; further: on the % scale 0 is the no-effect control and ±100 the full control effect; nearly all actives have a fitted effect of over 60% in size
#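 Multi-concentration cytotoxicity screen in KB-3-1 cells grown in DMEM lacking phenol red with 10% FBS. After 72 h at 37 °C with compound, ATP-dependent luminescence was recorded.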
# SW480 rerep: inducers of DNA re-replication in SW480 colon cancer cells; 340,000 compounds, 1.8% hits; Potency, µM (titrated, usually from 46.1 µM), for inactives: top-dose re-replication activation, actives largely listed as activators; AID 624297; SW480 DNA re-replication, Hoechst DNA content imaging, 48 h; further: % of control where 0% means no effect; nearly all actives have a fitted effect of over 55% in size
#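 Compounds, transferred as 23 nL by pin tool, were incubated with cells for 48 hr; DNA content per nucleus was then quantified by Hoechst staining and fluorescence plate imaging.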
# KB-V1 cytotox: kills drug-selected multidrug resistant KB-V1 cells; KB-V1 MDR cells viability, CellTiter-Glo, 72 h; Potency, µM (top dose mostly 46.1 µM), hits mostly cytotoxic; 400,000 compounds, 3.4% hits; AID 1347076; further: on the % scale 0 is the no-effect control and ±100 the full control effect; nearly all actives have a fitted effect of over 60% in size
#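 In this primary screen, KB-V1 cells overexpressing P-gp are incubated with library compounds (lowest to highest concentration) for 72 h at 37 degrees C before a luminescent ATP viability read.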
# Numbers without * were called inactive; i = inactive; ? = inconclusive; nt = no result shown; ! = not confirmed by another sample; [ ] = dose if it differs, or a comment. Most compounds without a hit are left out; they make up all but 8.1% or so of the library. The call rests on the fitted dose curve; in most records, active means well fitted curve in the direction sought with a large enough effect; inconclusive means small, poorly fitted or top-dose-only effect, or another doubt; inactive means no such curve, though single readings can be large; an effect the other way counts as inactive or inconclusive. Potency means the concentration at half of the fitted maximal effect.
SMILES,MCF10A rerep,ELG1 DNA repair,KB-3-1 tox,SW480 rerep,KB-V1 cytotox
COc1ccc(S(=O)(=O)N(C)C[C@H]2Oc3ccc(NC(=O)Nc4ccc5c(c4)OCO5)cc3CC(=O)N([C@@H](C)CO)C[C@@H]2C)cc1,14.8%,-17.8%,i,-22.4%,i
O=C1C(Nc2ccccc2)=C(NS(=O)(=O)c2ccccc2)C(=O)c2ccccc21,-2.2%,2.5%,i,-1.2%,?
CCCCOC(=O)CSC1=C(C#N)C(c2cccnc2)C(C(=O)OCC)=C(c2ccccc2)N1 (stereo not drawn),18.4µM*,?,i,23.1µM*,i
Cc1ccc(C)c(OCCn2c(-c3ccc(Cl)cc3)nc3ccccc3c2=O)c1C,nt,nt,i,nt,?
CCOC(=O)C1=CCN(S(=O)(=O)c2ccccc2Br)C1c1ccc(C)cc1 (stereo not drawn),nt,nt,i,nt,i
CN[C@H]1CCc2cc(OC)c(OC)c(OC)c2-c2ccc(OC)c(=O)cc21,?,nt,0.0291µM*,?,1.16µM*
COC(=O)CNc1nc(-c2ccccc2F)nc2ccccc12,17.1%,?,i,8.9%,i
CC(CNC(=O)c1cnn(-c2ccc(F)cc2)c1-n1cccc1)c1ccccc1 (stereo not drawn),nt,nt,?,nt,20.6µM*
CC(=O)c1c(C)[nH]c(C(=O)OCC(=O)Nc2cc(Cl)ccc2[N+](=O)[O-])c1C,?,18.4µM*,i,6.5%,?
COc1ccc(CNC(=O)CN2CCN(S(=O)(=O)c3c(C)c(C)cc(C)c3C)CC2)cc1OC,2.2%,7.3µM*,i,-9.7%,i
CCOC(=O)C1=C(CSc2nc3ccccc3s2)NC(=O)NC1c1cc(C)ccc1C (stereo not drawn),?,?,i,18.4µM*,i
Clc1ccc(-c2csc3ncnc(Sc4nnnn4-c4ccccc4)c23)cc1,nt,nt,?,nt,i
COc1ccccc1OC(C)C(=O)Nc1nc(-c2ccc(S(=O)(=O)N3CCOCC3)cc2)cs1 (stereo not drawn),?,?,i,6.8%,4.61µM*
COc1ccc2c(CCNC(=O)/C=C/c3ccc(OC)c(OC)c3)c[nH]c2c1,?,23.1µM*,?,?,?
CCc1ccc(OCC(=O)Nc2ccc(S(=O)(=O)N3CCOCC3)cc2)cc1,6.3%,15.9%,i,-3.5%,i
OC[C@H]1O[C@@H](c2nc(-c3ccccc3Br)no2)[C@H](O)[C@@H]1O,nt,nt,7.31µM*,nt,?
O=C(NN1CCOCC1)c1cccc2ccccc12,-1.7%,11.5%,i,-0.3%,?
CCOc1ccc2[nH]cc(S(=O)(=O)c3ccc(C)cc3)c(=O)c2c1,7.3%,16.4µM*,i,-0.8%,i
O=C(CCCCCN1C(=O)CCC1=O)Nc1ccc(Cl)c(C(F)(F)F)c1,2.6%,0.8%,i,-1.0%,16.4µM*
CCN(CC)c1ccc(/C=C/c2cccc[n+]2C)c(OC)c1,?,-8.8%,0.651µM*,18.4µM*,i
NNc1nc(Nc2ccccc2)nc(N2CCCCC2)n1,-2.2%,-18.1%,i,21.8%,?
CCOc1cc(-c2cc(-c3ccccc3)nc(N)c2C#N)ccc1O,?,?,i,?,i
O=C(N[C@H]1CCC(=O)N(CCSc2ccc(Br)cc2)CC1)OCc1ccccc1,3.9%,?,?,3.1%,20.6µM*!
Nc1cccc2nc3ccccc3cc12,-4.7%,23.1µM*,?,-92.8%,i
COc1ccccc1C(=O)Nc1nc(-c2ccc(S(=O)(=O)N3CCOCC3)cc2)cs1,?,5.17µM*,14.6µM*,7.5%,4.61µM*
SMILES,MCF10A rerep,ELG1 DNA repair,KB-3-1 tox,SW480 rerep,KB-V1 cytotox
Cc1ccc(S(=O)(=O)N(C)Cc2ccc(C(=O)N/N=C/c3ccc(OC(F)F)cc3)cc2)cc1,?,-5.6%,i,2.8%,16.4µM*
O=C(Cn1c(=O)c(=O)n(Cc2ccccc2)c2ccc(Cl)cc21)Nc1cccc(F)c1,11.4%,-3.7%,i,-47.2%,13µM*
Cn1c2c(c(=O)[nH]c1=O)C(c1cccc(O)c1)C1=C(N2)c2ccccc2C1=O (stereo not drawn),?,?,16.4µM*,10.3µM*,i
O=c1cc(-c2ccccc2)oc2ccc(Cl)cc12,-1.4%,nt,i,0.1%,20.6µM*
Cc1nnc(-c2cccc(Br)c2)c2cn(-c3ccccc3)nc12,?,-5.2%,?,-2.7%,?
O=C(C[n+]1ccc(/C=C/c2ccccc2)cc1)c1ccc2c(c1)OCCO2,14.7%,?,11.6µM*,?,?
O=C(CCl)Nc1ccc(Oc2cnc3ccccc3n2)cc1,?,?,6.51µM*,?,14.6µM*
COc1ccccc1-c1noc(CCC(=O)Nc2ccc(C)cc2C)n1,nt,nt,i,nt,i
c1ccc(OCCN2CCN(C(c3ccccc3)c3ccccc3)CC2)cc1,?,?,i,0.651µM*,i
O=C(Cn1c(=O)n(Cc2ccc(F)cc2)c(=O)c2sc3ccccc3c21)NCc1ccccc1Cl,nt,nt,i,nt,i
CSCCC(NS(=O)(=O)c1ccc(Cl)cc1)C(=O)OCC(=O)c1c(C)[nH]c2ccccc12 (stereo not drawn),11.6µM*,?,?,16.9%,14.6µM*
N#C/C(=C/c1ccc(Sc2nc3ccccc3[nH]2)o1)c1cccc(F)c1,27.6%,18.4µM*,i,?,7.31µM*
Cc1c(-c2ccccc2)cnc2c(C)cccc12,?,nt,i,-12.9%,i
COc1ccc(CNC(=O)c2cnn(-c3ccc(F)cc3)c2-n2cccc2)cc1,nt,nt,i,nt,?
O=c1[nH]c(SCc2nc3c(cnn3-c3ccccc3)c(=O)[nH]2)nc2ccccc12,?,?,2.06µM*,0.0%,?
CC(C)(C)NCc1cccn1-c1sc2c(c1C#N)CCCC2,12.1%,-17.6%,i,-3.2%,16.4µM*
Cc1cccc(NC(=O)c2ccc([N+](=O)[O-])s2)n1,11.0%,?,i,-0.8%,i
O=c1oc2ccc(Br)cc2cc1-c1nc2c(s1)CCc1ccccc1-2,nt,nt,i,nt,i
O=S(=O)(Nc1ccccc1N1CCCC1)c1ccccc1C(F)(F)F,nt,nt,i,nt,i
O=C(C1CCC(CNc2nc(=S)[nH]c3ccccc23)CC1)N1CCN(c2ccc(F)cc2)CC1 (stereo not drawn),?,23.1µM*,?,?,i
COc1ccc2oc(=O)c(C(=O)Nc3cccc(C(=O)O)c3)cc2c1,nt,nt,i,nt,i
O=C(c1ccc(S(=O)(=O)N2CCOCC2)cc1)N1CCN(c2cccc(Cl)c2)CC1,-1.2%,?,i,-9.6%,14.6µM*
C[C@@H]1CN([C@H](C)CO)C(=O)c2cc(Br)cnc2O[C@H]1CN(C)C,nt,nt,i,nt,?
O=C(CCCn1c(=O)[nH]c2ccccc2c1=O)NCc1ccccc1Cl,nt,nt,i,nt,i
COc1ccc(CCN2C(=O)C3C4C=CC(C5CC45)C3C2=O)cc1OC (stereo not drawn),-0.9%,-2.2%,i,-4.4%,?
